Anthrax LF prot = anthrax lethal factor protease inhibition | P15917 | multiplex microsphere protease cleavage assay, LF | inhibition, % at 10 µM | 0.12% of 360,000 active | AID 588501; further: plate controls were buffer without enzyme for full effect and enzyme alone for no effect
BoNT-A LC inh2 = blocks Botulinum neurotoxin A light chain protease; inhibition, % at 10 µM; multiplex microsphere protease substrate cleavage, flow cytometry; 0.17% of 360,000 active; further: plate controls were buffer without enzyme for full effect and enzyme alone for no effect
BJeLR viability = kills HRASV12-expressing BJeLR cells; inhibition, % (no concentration beside the values); AID 1554; BJeLR (HRASV12) viability, CellTiter-Glo ATP luminescence, 48 h; 0.17% of 300,000 active; in the data active means inhibition above about 50%; inconclusive means no clear call, values can overlap the other calls
Autofluor counter = flagged as autofluorescent in microsphere protease counterscreen; AID 624483; 3.1% of 360,000 active; fluorescence intensity (concentration not given with the values); compound autofluorescence counterscreen, microsphere flow cytometry; hits give high values; in the data active means fluorescence intensity above about 16000; inconclusive means no clear call, values can overlap the other calls
BoNT F protease = inhibitors of Botulinum neurotoxin F light chain protease | Multiplex microsphere protease cleavage assay, flow cytometry | 0.22% of 360,000 active | inhibition, % at 10 µM; in the data active means inhibition above about 35%, passing the limit was not always enough; inconclusive means no clear call, values can overlap the other calls; further: plate controls were buffer without enzyme for full effect and enzyme alone for no effect
Active calls of the source: *; ? = inconclusive; . = no result given. Shown are actives, neighbours in structure and some others; about 3.5% of the full set was active somewhere. Unless noted, no stated cut-off is given here; in the data, active means inhibition above about 30%; inconclusive means no clear call, values can overlap the other calls; inactive means below that.

SMILES	Anthrax LF prot	BoNT-A LC inh2	BJeLR viability	Autofluor counter	BoNT F protease
Cc1ccccc1OCCCN1CCCC1	-20.8	?	-16.3	17560*	13.4
CCSc1nnc(-c2cccnc2)n1-c1ccc(Cl)c(C)c1	-7.5	6.3	-18.1	17981*	7.5
COc1ccc2[nH]c(=O)c(C(c3nnnn3C3CCCCC3)N3CCN(C)CC3)cc2c1 (stereo not drawn)	5.4	0.3	-0.2	9789	1.5
CNC1=C(N(C(C)=O)c2ccc(Br)cc2)C(=O)c2ccccc2C1=O	1.3	-0.4	51.0*	2309	-0.5
CC(C)NS(=O)(=O)c1ccc(NC(=O)CCc2ccccc2)cc1	-6.5	3.5	-6.0	21469*	6.4
O=C(CCCSc1nc2ccccc2[nH]1)NCc1ccccc1	-3.7	-0.5	10.1	2134	-7.1
COc1ccccc1N1CCN(C(=O)CCn2c(=O)[nH]c3ccccc3c2=O)CC1	-1.4	?	-1.1	22600*	-2.0
CC1CCCCC1N(C)C1CCN(C(=O)CNC(=O)/C=C/c2cccc(Cl)c2)CC1 (stereo not drawn)	-1.6	2.0	90.1*	4126	3.4
Cc1ccc(N2CC(C(=O)NCCN3CCOCC3)CC2=O)cc1C (stereo not drawn)	-6.3	4.1	7.1	4407	15.3
CCOC(=O)N(C)c1c(CC)nc2c(OCc3ccccc3)cccn12	2.4	-0.6	.	4500	-4.4
O=C1CCC([N+](=O)[O-])C(c2ccc(-c3ccccc3)cc2)N1 (stereo not drawn)	-8.9	-0.7	6.7	4295	0.7
CN(/N=C/c1c[nH]c2ccccc12)c1cnn(-c2ccc(F)c(Cl)c2)c(=O)c1Cl	-3.5	-1.0	-8.5	20923*	0.1
Cc1ccccc1Oc1ncccc1C(=O)/C(C#N)=C/N(C)C	-0.9	-2.1	-8.8	23141*	-0.8
CCN(CC)S(=O)(=O)c1cccc(NC(=O)C2SC(=Nc3ccc(C)cc3C)C(C(=O)NCC3CCCO3)=C2N)c1 (stereo not drawn)	-0.8	-0.4	-7.9	23589*	-5.4
Cn1c(CSc2nc3ccccc3s2)nc2ccccc21	-3.1	-3.1	-2.8	22150*	-4.7
CCOc1ccccc1C(=O)N1CCN(c2cccc(Cl)c2)CC1	-0.7	1.3	52.9*	20455*	-2.3
Cc1ccc(-c2[nH]ncc2C(=O)c2ccccc2C)c(O)c1	11.0	-1.3	3.5	3804	35.7*
Fc1ccc(Br)cc1C1C=C(c2ccc(Br)cc2)Nc2ncnn21 (stereo not drawn)	-1.0	-5.2	8.1	22136*	-6.8
O=C(OCc1ccccc1)N1CCN(C(c2ccnc3ccccc23)c2nnnn2-c2ccc3c(c2)OCCO3)CC1 (stereo not drawn)	3.0	-0.4	.	6550	-3.2
CCC(C)C(=O)Nc1ccc(S(=O)(=O)N2CCCC2)cc1 (stereo not drawn)	14.6	-0.9	-4.3	3832	14.7
CCCCOC(=O)CCc1nc2ccccc2[nH]c1=O	2.6	9.0	-4.1	18710*	12.3
O=c1cc(CSc2nnc(-c3ccco3)o2)c2ccccc2[nH]1	-7.5	?	-7.7	22171*	-0.2
C=CCNC(=O)c1cccc(Br)c1	-1.1	-2.6	2.0	23849*	-3.9
O=C(Nc1ccc(Cl)cc1)N1CCC(c2nc(-c3ccccc3Cl)no2)CC1	-5.1	-1.1	7.4	5015	-32.3
Cc1ccc(NC(=O)COc2ccc(Br)cc2CO)cc1	-0.7	-5.3	5.0	22055*	-7.9
SMILES	Anthrax LF prot	BoNT-A LC inh2	BJeLR viability	Autofluor counter	BoNT F protease
Oc1ccc(C=Nc2ccc(N3CCOCC3)cc2)c(O)c1	-2.7	-1.0	2.8	4790	-15.1
Cc1nc2cc(-c3cccs3)[nH]n2c(=O)c1C	-6.7	4.4	8.0	17502*	4.8
Cn1c(=O)cc(OCCCC(=O)Nc2ccc3c(c2)OCCO3)c2ccccc21	-1.5	1.5	-6.8	21630*	2.3
Nc1ccccc1-c1n[nH]c(=S)s1	-0.5	0.6	.	4353	7.6
CC(C)(C)C(=O)Nc1nnc(CSCc2ccccc2F)s1	-2.3	1.1	-8.4	19760*	0.8
O=C(Nc1sc2c(c1C(=O)O)CCCC2)c1cccs1	-1.5	-0.7	5.2	24122*	-2.7
CCn1c(=O)cc(OCC(=O)NCCc2cccc(C)c2)c2ccccc21	-1.4	0.1	0.7	2426	-1.5
COc1cc(C[C@@H](CO)[C@H](CO)Cc2ccc(O)c(OC)c2)ccc1O	.	.	5.1	.	.
CSc1ccc(C2Nc3ccccc3-c3cc(C)nn32)cc1 (stereo not drawn)	-2.0	3.2	0.8	21584*	3.8
COc1ccccc1NS(=O)(=O)c1ccc(NC(C)=O)cc1	-5.1	1.4	3.0	18703*	-0.2
Cc1ccsc1C1Nc2ccc3ncccc3c2C2=C1C(=O)CCC2 (stereo not drawn)	1.2	2.7	-11.1	20032*	0.5
Nc1nc(N)c2c(ccc3c2ccn3Cc2cccc([N+](=O)[O-])c2)n1	-7.1	-0.1	.	5513	-14.0
OC[C@@H]1CN(CCN2CCOCC2)C[C@H](n2cnc3c(Nc4ccccc4)ncnc32)O1	-1.1	-0.1	.	2931	-0.8
Cn1cc(-c2nnnn2-c2cccc(C(F)(F)F)c2)c(C(F)(F)F)n1	-1.8	-2.6	0.9	24492*	-4.4
Cc1ccc(C(=O)OCC(=O)Nc2cc(F)ccc2F)cc1NC(=O)c1ccco1	-19.2	0.0	1.0	8717	-4.0
Cc1nc(-c2ccccc2)cs1	-1.0	3.1	-15.7	21622*	3.9
Cc1cc(C)c2c(N)c(C(=O)c3ccc(Cl)cc3)sc2n1	0.3	0.0	4.2	2536	3.2
CCOc1ccccc1NC(=O)N1CCC(c2nc3ccc(C)cc3[nH]2)CC1	-0.5	-0.9	-8.7	11879	-9.7
Cc1oc2c(cc(NS(=O)(=O)c3ccc4c5c(cccc35)C(=O)N4)c3ccccc32)c1C(=O)OC(C)C	1.3	1.7	.	19667*	0.7
CCOC(=O)c1c(NC(=O)CSc2nc(C)cc(C)c2C#N)sc(C(C)=O)c1C	-7.7	0.0	-25.8	4163	10.7
O=C(CSc1nnc(-c2ccco2)o1)c1ccc(F)c(F)c1	1.2	-1.9	-4.8	21701*	0.8
CCCS(=O)(=O)NC(=O)C1(C)CCCN(C(=O)Cc2ccc3ccccc3c2)C1 (stereo not drawn)	2.8	-0.2	.	2986	-9.8
COc1ccc(-c2[nH]ncc2-c2cnn(-c3ccccc3)c2)c(O)c1	-0.8	0.4	1.3	22408*	-3.6
O=S(=O)(c1cccs1)N1CCN(c2ncccn2)CC1	-2.7	0.5	0.5	9240	-1.0
c1ccc(CCN2CN=C(Nc3nc4ccccc4s3)NC2)cc1	-4.6	?	-3.0	3691	?
CCOC(=O)c1cc2c(n(-c3ccccc3)c1=O)CC(C)(C)CC2=O	-0.9	-5.3	-17.9	25220*	-7.1
O=C1OCCC1Sc1nnc(-c2ccc3c(c2)OCO3)o1 (stereo not drawn)	-3.0	-1.0	-4.0	4302	-6.0
CC1CCN(c2nc3nonc3nc2N2CCC(C)CC2)CC1	-1.8	?	-0.2	21212*	-1.8

Assay outcomes deposited in PubChem BioAssay by several laboratories.
